Screening results deposited in PubChem BioAssay by several laboratories.
This is a sample that favours compounds with a hit; in the whole collection about 2.4% have one here.
ABHD5-PLIN5 inh: blocks binding of human ABHD5 to perilipin-5 | Q00G26+Q8WTS1 | Split G. princeps luciferase complementation, luminescence, 4 h | inhibition, % at 4 µM | hit rate 0.78% among 360,000;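 active = inhibition above the mean inhibition across every tested compound plus 3 SD, cut at about 22% in these data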;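 also: 0% = DMSO only wells and the 100% control is not disclosed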
CRFR2-BP antag: antagonists of CRF-binding protein/CRF-R2 receptor complex; HEK293 CRF-R2/CRF-BP, CRF-induced calcium fluorescence; inhibition, % at 11.8 µM; hit rate 0.59% among 350,000; AID 588475;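 active = inhibition of the ligand-induced calcium signal above about 50% at the single tested concentration, limit read from the data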
HTR2A ag: activates the mouse 5-HT2A serotonin receptor; P35363; CHO-K1 mHTR2A beta-arrestin complementation, luminescence; percent of 30 µM serotonin response; activation, % at 7.6 µM; hit rate 0.66% among 360,000;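 active = activation above a run cutoff, the mean activation of all tested compounds plus 3 SD, cut at about 14% in these data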;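 also: 0% = plate median of compound wells and 100% = 30 µM serotonin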
TLR4-MyD88 BLA: TLR4-MyD88 interaction inhibition in cells | HeLa CL3-4 TLR4/MyD88 BLA complementation, FRET ratio | AID 861 | inhibition, % at 8.4 µM | hit rate 0.18% among 200,000 | O00206+Q99836; in the data active = inhibition above about 25%;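 also: 0% = vehicle and 100% = reference inhibitor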
NOD2-RIPK2 inh: NOD2-RIPK2 protein interaction inhibition; O43353; CHO BLA complementation NOD2-RIPK2, CCF4 ratio; inhibition, % at 4.98 µM; hit rate 0.38% among 360,000; AID 624267; in the data active = inhibition above about 21%;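 also: 0% = vehicle only and 100% = reference blocker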
TLR9-MyD88 block: blocks human TLR9 binding to MyD88. Q9NR96+Q99836. CHO BLA complementation TLR9-MyD88, CCF4 FRET ratio. inhibition, % at 4.98 µM. hit rate 0.21% among 340,000. AID 504734;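 active = inhibition above the mean over all tested compounds plus 3 SD, cut at about 21% in these data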;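 also: 0% = DMSO only wells and 100% = clavulanate BLA inhibitor control wells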
Active calls of the source: *; / = no result shown; ! = not confirmed by another sample.

SMILES | ABHD5-PLIN5 inh | CRFR2-BP antag | HTR2A ag | TLR4-MyD88 BLA | NOD2-RIPK2 inh | TLR9-MyD88 block
COc1ccccc1-c1sc2ccccc2c1-c1ccc(OCCN2CCCCC2)cc1 | 18 | 15 | -3 | / | 4 | -5
O=c1[nH]c(=S)[nH]nc1Cc1ccc(Cl)c(Cl)c1 | -12 | -4 | 3 | / | -8 | -4
C=CCOc1cccc(CNc2ccc3[nH]c(=O)[nH]c3c2)c1 | -5 | 91* | -3 | 3 | -8 | 8
COC(=O)C1(C(=O)OC)C[C@H](c2ccc(OC)cc2)N(Cc2ccccc2OC)[C@@H]1c1cccs1 | -6 | / | -7 | / | -10 | /
CCOC(=O)[C@]12CCC=C1N(Cc1ccc(Cl)cc1Cl)C(=O)[C@H](CC(=O)N1CCSCC1)C2 | 4 | / | -2 | / | -5 | /
Cc1cc(C)cc(OCC(=O)OC/C(O)=C(\C#N)c2nc3ccccc3[nH]2)c1 | 1 | 7 | 2 | -6 | 1 | -1
Cc1cccc(C)c1NC(=O)c1sccc1SCc1cccc(C(F)(F)F)c1 | 4 | 71* | 1 | -9 | -9 | -1
CC(C)NC(=O)C(=O)NC1CCCCCC1 | 4 | -16 | -1 | 9 | 1 | 5
CSc1ccc(/C=C(/NC(=O)c2ccc(C)cc2)C(=O)Nc2cccc(F)c2)cc1 | -1 | 137* | -2 | -15 | 5 | 1
Cc1cc2nc(C)n(CCCNC(=O)Nc3ccc(C#N)cc3)c2cc1C | 4 | -25 | 44* | -13 | 0 | -9
CNc1nc(NC)nc(NNC(=O)c2ccccc2)n1 | -1 | 51* | 0 | / | -1 | -3
COc1ccccc1CN(C)C(=O)C(c1ccccc1)c1ccccc1 | -4 | 57* | -5 | / | 5 | -11
COc1ccccc1NS(=O)(=O)c1cc(C(=O)N2CCCCCCC2)ccc1C | 13 | -1 | -3 | / | 3 | -9
Nc1cc(OC(=O)c2ccc(F)cc2)nn1S(=O)(=O)c1ccc(F)cc1 | 1 | 2 | -3 | / | -11 | 3
O=[N+]([O-])c1ccc(O)c(Nc2ncnc3ccccc23)c1 | 2 | 63* | 1 | -3 | -6 | -8
COc1cc(C=O)ccc1Oc1cnccn1 | -8 | 56* | -2 | -8 | 2 | -11
Cc1ccc(Nc2cc(C)nn2-c2nc(C)cc(=O)[nH]2)cc1 | -6 | -1 | -12 | 16 | 53* | 41*
CN(C)/C=C1\C(=O)Nc2ccccc21 | -2 | -8 | 7 | -2 | -5 | -2
COc1cc(CN2CCC(C(=O)NC(c3ccc(F)cc3)c3ccc4ccccc4n3)CC2)cc(OC)c1 (stereo not drawn) | 7 | / | -1 | / | 7 | /
COc1ccc2[nH]cc(CCNC(=S)NC3CCCC3)c2c1 | 0 | 51* | -4 | -2 | -10 | 3
Cc1cc(C(C#N)c2ccc(Cl)cc2)c(Cl)cc1NC(=O)c1cc(I)cc(I)c1O (stereo not drawn) | -4 | 58* | -1 | / | -8 | 2
COc1cccc(/C=C2\SC(=S)N(NS(=O)(=O)c3ccccc3)C2=O)c1OC | -7 | 63* | 9 | / | 9 | -19
c1ccc2c(c1)C1=NCCN1c1ccccc1-2 | 2 | -8 | -1 | / | 6 | 6
CCCCNC(=O)c1c(N)[nH]c(C(=O)c2ccccc2)c1-c1ccccn1 | -26 | / | 0 | / | 0 | /
CCN(CC)C(=O)[C@H]1C[C@H](CC(=O)NC/C=C(\C)CCC=C(C)C)C(=O)N2CCc3c([nH]c4ccc(Cl)cc34)[C@]12C | 2 | 75* | -1 | / | -9 | -4
SMILES | ABHD5-PLIN5 inh | CRFR2-BP antag | HTR2A ag | TLR4-MyD88 BLA | NOD2-RIPK2 inh | TLR9-MyD88 block
CSCCNC(=O)C1(C)CCN1C(=O)c1ccc(C(C)(C)C)cc1 (stereo not drawn) | 7 | / | -2 | / | 5 | /
O=C1NC[C@H](CCCCN2C[C@H](Cc3ccccc3)N(Cc3ccccc3)C(=O)C2=O)N(CCc2ccccc2)C1=O | 3 | / | -4 | / | 1 | /
CSCCC(c1nc2ccccc2[nH]1)n1c(=O)c(-c2cccnc2)nc2ccccc21 (stereo not drawn) | 6 | / | 0 | / | -26 | /
CCOc1c(C)cc(-c2ncccc2O)cc1C | -6 | 52*! | 3 | 2 | -1 | -3
CCCCCCCCC[n+]1cccc2c3ccccc3ccc21 | 29* | -7 | 7 | 22 | 4 | 3
CSc1ccc(Cn2c(C)c(C(=O)NCc3ccc(F)cc3)sc2=O)cc1 | -8 | / | -6 | / | 7 | /
Cc1cc2c(cc1C)-n1nnnc1C(N1CCN(c3ncccc3C#N)CC1)C(=O)N2 (stereo not drawn) | -3 | / | 3 | / | -11 | /
CCOc1ccccc1NC(=O)CNC(=O)CNC(=O)Cc1ccccc1 | 8 | -13 | 4 | / | -5 | 2
N#C/C(=C/c1ccc(N2CCCCC2)o1)C(=O)Nc1ccc(Cl)cc1 | 9 | -117 | 3 | 11 | -8 | 5
CC(C)c1cc(C(F)(F)F)nc(NNc2nc(C(C)C)cc(C(F)(F)F)n2)n1 | 4 | 54* | 4 | / | -13 | 3
Cn1cccc1/C=C1\Cc2ccccc2C1=O | 4 | -13 | -3 | -13 | 0 | 4
O=S(=O)(NC(=S)NC1CCCCC1)c1ccc(Br)cc1 | -1 | 56* | -4 | -4 | -1 | 6
CC(C)Cn1c(SCC(=O)N2CCc3ccccc3C2)nc2cc(Cl)ccc2c1=O | 0 | 118* | -2 | 1 | -5 | -7
Cc1ccc(/C=C/C(=O)Nc2ccc([N+](=O)[O-])cc2)o1 | 29* | 1 | -1 | -3 | 6 | -3
O=C(CBr)c1ccc([N+](=O)[O-])c(CS(=O)(=O)c2ccc(Cl)cc2)c1 | 27* | 28 | -6 | / | 6 | 2
CCCCn1nnnc1C(c1cc2ccccc2o1)N1CCN(c2ncccc2C#N)CC1 (stereo not drawn) | 3 | / | 2 | / | 7 | /
Cc1nn(C(=O)c2c(-c3ccccc3)noc2C)c(C)c1N=Nc1cc(C(F)(F)F)cc(C(F)(F)F)c1 | 8 | 53* | -3 | / | -14 | 2
COc1ccc(-c2sc3ccccc3c2-c2ccc(OCCN3CCCCC3)cc2)cc1 | 18 | 62* | 0 | / | -8 | -2
COc1ccccc1/C=C/C(=O)c1ccc(NC(C)=O)cc1 | 11 | 8 | -6 | -10 | -5 | 7
COc1ccc(-n2ncc(C(C)NS(=O)(=O)c3cc(C)sc3C)c2C)cc1 (stereo not drawn) | 2 | 51* | 3 | / | -8 | -4
COCCN1C[C@@H](CO)O[C@@H](n2cnc3c(N(C)C(C)C)ncnc32)C1 | -3 | / | -4 | / | 5 | /
O=C(C1CCN(S(=O)(=O)c2ccc(Cl)cc2)CC1)N1CCCC1 | -5 | 2 | 7 | / | 0 | -4
